A short description of assay [1]: qHTS assay to identify small molecule antagonists of the thyroid receptor (TR) signaling pathway (AID 743065). Further: series mostly up to about 70 µM; nearly all actives have a fitted effect of over 55% in size. A digest of the protocol:
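GH3.TRE-Luc rat pituitary cells carrying two TR response elements driving luciferase were plated for 4 h, given compound plus 1 nM T3 (final), and incubated 23.5 h at 37 C. ONE-Glo luminescence measured reporter inhibition; CellTiter-Fluor fluorescence tracked cytotoxicity.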
For orientation: Quantitative high-throughput screening tests each substance at several concentrations.

The subject of assay [2] is thyroid hormone receptor (rat, GH3 cells). Kind of assay: qHTS assay to identify small molecule agonists of the thyroid receptor (TR) signaling pathway (AID 743066; calls by dose curve).
Assay [3] addresses Estrogen receptor (Homo sapiens) (UniProt P03372). Kind of assay: qHTS assay to identify small molecule antagonists of the estrogen receptor alpha (ER-alpha) signaling pathway (AID 743069; active means well fitted curve in the direction sought with a large enough effect in the signal ratio in the repeat runs, not every such curve was filed as active; the % refers to the signal ratio). The method, boiled down: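 Estradiol-stimulated ER-alpha-UAS-bla HEK293 cells, 18 hr compound exposure at 37C. LiveBLAzer B/G substrate, 2 hr RT, fluorescence read.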
Assay [4] is described as follows: qHTS assay to identify small molecule antagonists of the estrogen receptor alpha (ER-alpha) signaling pathway - cell viability counter screen (AID 743074; calls by dose curve;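 further: HEK293 cells carrying ER-alpha-UAS-bla reporter stimulated with 17beta-estradiol; nearly all actives have a fitted effect of over 45% in size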).
For assay [5], the target named is Estrogen receptor (Homo sapiens) (UniProt P03372). Kind of assay: qHTS assay to identify small molecule agonists of the estrogen receptor alpha (ER-alpha) signaling pathway (AID 743075; calls by dose curve;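 further: HEK293 GripTite cells with ER-alpha and UAS-driven beta-lactamase reporter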).
The target is the same in assay [6]. Kind of assay: qHTS assay to identify small molecule agonists of the estrogen receptor alpha (ER-alpha) signaling pathway using the BG1 cell line (AID 743079). Further: nearly all actives have a fitted effect of over 20% in size. Further: potency means the concentration at half of the fitted maximal effect.
Assay [7] is described as follows: qHTS assay to identify small molecule antagonists of the estrogen receptor alpha (ER-alpha) signaling pathway using the BG1 cell line (AID 743080; calls by dose curve;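 further: BG1 cells stimulated with 17beta-estradiol alongside compound; series mostly up to about 70 µM; nearly all actives have a fitted effect of over 25% in size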). A digest of the protocol:
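Seeding, 24 h rest, compound transfer from DMSO, 17beta-estradiol addition, 21.5 h incubation, CellTiter-Fluor (30 min, 37 C), then ONE-Glo (30 min, room temperature): this sequence was run on BG1-Luc-4E2 reporter cells.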

Assay [8] can be described thus: qHTS assay to identify small molecule antagonists of the estrogen receptor alpha (ER-alpha) signaling pathway using the BG1 cell line - cell viability counter screen (AID 743081).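 Further: compound given together with 17beta-estradiol as the ER stimulus; series mostly up to about 70 µM; nearly all actives have a fitted effect of over 45% in size.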
In the next assay the target is Aromatase (Homo sapiens) (UniProt P11511). Kind of assay: qHTS assay to identify aromatase inhibitors (AID 743083). Further: series mostly up to about 70 µM; nearly all actives have a fitted effect of over 55% in size.
The nature of assay [9]: qHTS assay to identify aromatase inhibitors - cell viability counter screen (AID 743084).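 Further: cells stimulated with testosterone during compound exposure; nearly all actives have a fitted effect of over 55% in size.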

Molecules are shown by their SMILES. Several values for one entry are separate records, joined by “and”; a condition that tells them apart may be missing. Equal values may be shown once. Inconclusive results are not listed. Values without a mark were called inactive. Activity calls are given as the source filed them. Unless noted, the call rests on the fitted dose curve; in most records, active means well fitted curve in the direction sought with a large enough effect in the repeat runs; inconclusive means weak or mixed curves; inactive means no such curve, though single readings can be large; an effect the other way counts as inactive or inconclusive.

Chain of Aromatase (Homo sapiens) (P11511 whole entry, looked up): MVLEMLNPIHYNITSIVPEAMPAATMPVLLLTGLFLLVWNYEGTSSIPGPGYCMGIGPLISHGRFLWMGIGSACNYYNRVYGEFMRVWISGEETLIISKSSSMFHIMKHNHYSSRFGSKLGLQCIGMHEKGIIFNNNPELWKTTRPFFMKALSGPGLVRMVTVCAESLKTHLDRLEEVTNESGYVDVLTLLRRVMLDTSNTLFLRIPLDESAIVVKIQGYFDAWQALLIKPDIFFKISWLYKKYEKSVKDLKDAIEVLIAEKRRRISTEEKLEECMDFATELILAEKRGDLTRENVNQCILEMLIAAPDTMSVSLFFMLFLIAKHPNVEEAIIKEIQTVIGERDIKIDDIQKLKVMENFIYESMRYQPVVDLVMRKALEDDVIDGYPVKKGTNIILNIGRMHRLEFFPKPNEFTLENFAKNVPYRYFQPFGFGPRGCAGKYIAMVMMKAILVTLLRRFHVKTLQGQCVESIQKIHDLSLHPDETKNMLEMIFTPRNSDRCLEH
Chain of Estrogen receptor (Homo sapiens) (P03372 whole entry, looked up): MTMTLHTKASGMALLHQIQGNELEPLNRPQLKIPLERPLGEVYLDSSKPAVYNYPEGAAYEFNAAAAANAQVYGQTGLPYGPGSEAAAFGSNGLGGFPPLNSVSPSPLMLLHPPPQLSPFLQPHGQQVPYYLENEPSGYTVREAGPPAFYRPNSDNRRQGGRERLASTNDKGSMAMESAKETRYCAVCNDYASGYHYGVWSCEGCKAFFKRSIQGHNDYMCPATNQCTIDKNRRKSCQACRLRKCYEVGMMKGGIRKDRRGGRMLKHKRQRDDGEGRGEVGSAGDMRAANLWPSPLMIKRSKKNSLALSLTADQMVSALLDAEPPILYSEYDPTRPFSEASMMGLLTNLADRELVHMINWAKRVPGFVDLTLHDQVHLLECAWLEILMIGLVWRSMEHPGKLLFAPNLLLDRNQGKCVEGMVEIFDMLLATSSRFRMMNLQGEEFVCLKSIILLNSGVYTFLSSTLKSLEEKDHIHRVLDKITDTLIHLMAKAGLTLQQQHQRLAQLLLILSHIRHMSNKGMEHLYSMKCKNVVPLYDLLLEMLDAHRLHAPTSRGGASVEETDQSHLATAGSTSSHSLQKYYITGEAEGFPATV

In the case of `C1CCN(CN2CCCCC2)CC1`, the Potency entry in assay [1], in [3], in assay [5], in [6], in [7] and in assay [8] was “inactive” each time. For the same compound, the Potency entry (in the assay with Aromatase (Homo sapiens); in [9]) was “inactive” throughout. Moreover, the compound was called inactive in [2] and in assay [4].

`CC(C)CC(C)(C)C`: the Potency entry in [1], in [3], in [5], in [6], in assay [7] and in [8] was “inactive” in each case. For the same compound, the Potency entry (with Aromatase (Homo sapiens); in assay [9]) was “inactive” throughout. Further, the compound was classed as inactive in assay [2] and in assay [4].

Take `CC(C)(C(=O)O)c1ccc(C(O)CCCN2CCC(C(O)(c3ccccc3)c3ccccc3)CC2)cc1` (stereo unspecified): the Potency result in [1], in [3], in assay [5], in assay [6], in assay [7] and in [9] was “inactive” in each case. Also, the call in [2] and in assay [4] was inactive.

For `CCCCCCCCCCCCN1CCOCC1`, the Potency entry in assay [1], in assay [3], in [5], in [6], in [7] and in assay [8] was “inactive” in each case. Further, the Potency result (in the assay with Aromatase (Homo sapiens); in assay [9]) was “inactive” throughout. Besides, the outcome in assay [2] and in assay [4] was inactive.

`O=C(OCCOCCOCCOC(=O)c1ccccc1)c1ccccc1`: the Potency entry in assay [1], in assay [3], in [5], in assay [6], in assay [7] and in [8] was “inactive” in each case. The Potency entry (with Aromatase (Homo sapiens); in [9]) was “inactive” throughout. The call in [2] and in assay [4] was inactive.

Consider `CCC1=C(C)CN(C(=O)NCCc2ccc(S(=O)(=O)NC(=O)NC3CCC(C)CC3)cc2)C1=O` (stereo unspecified), for which the Potency result in [1], in [3], in assay [5], in assay [6], in [7] and in [8] was “inactive” in each case. The Potency result (with Aromatase (Homo sapiens); in [9]) was “inactive” throughout. Besides, the result in assay [2] and in [4] was inactive.

Take `COc1ccc(C(=O)Nc2ccccc2)cc1[N+](=O)[O-]`: the Potency result (in assay [1]; in [3]; in [5]; in assay [8]; with Aromatase (Homo sapiens); in [9]) was “inactive” in each case. Besides, the result in assay [2] and in assay [4] was inactive. In assay [6], the Potency is 3.09 µM (active).

`O=C(c1ccc(Cl)cc1)c1ccc(Cl)cc1`: the Potency entry in assay [1], in [3], in assay [5], in assay [6], in assay [7] and in assay [8] was “inactive” in each case. The Potency result (with Aromatase (Homo sapiens); in assay [9]) was “inactive” each time. In addition, the outcome in [2] and in assay [4] was inactive.

Take `CCCC1CCOC(C)S1` (stereo unspecified): the Potency result in [1], in [3], in [5], in [6], in assay [7] and in assay [8] was “inactive” in each case. Besides, the Potency result (with Aromatase (Homo sapiens); in assay [9]) was “inactive” each time. For the same compound, the compound was classed as inactive in [2] and in [4].

On to `CCCOC(C)=O`, for which the Potency entry in assay [1], in assay [3], in assay [5], in [6], in [7] and in assay [8] was “inactive” throughout. Besides, the Potency entry (in the assay with Aromatase (Homo sapiens); in assay [9]) was “inactive” throughout. For the same compound, the result in assay [2] and in assay [4] was inactive.

Turning to `CC(=O)c1ccc(Cl)c(Cl)c1Cl`, the Potency entry in assay [1], in assay [3], in assay [5], in assay [6], in assay [7] and in assay [8] was “inactive” each time. For the same compound, the Potency entry (with Aromatase (Homo sapiens); in assay [9]) was “inactive” in each case. For the same compound, the result in [2] and in assay [4] was inactive.

On to `O=c1[nH][nH]c2ccccc12`, for which the Potency result in assay [1], in assay [3], in [5], in assay [6], in assay [7] and in [8] was “inactive” each time. The Potency entry (in the assay with Aromatase (Homo sapiens); in assay [9]) was “inactive” throughout. The result in assay [2] and in [4] was inactive.

On to `CC(C)(C)N`, for which the Potency result in [1], in assay [3], in assay [5], in assay [6], in [7] and in [8] was “inactive” in each case. Also, the Potency entry (with Aromatase (Homo sapiens); in [9]) was “inactive” in each case. In addition, the outcome in assay [2] and in assay [4] was inactive.

`Clc1nc2ccccc2nc1Cl`: the Potency entry (in assay [1]; in [3]; in [5]; in assay [6]; in assay [8]; in the assay with Aromatase (Homo sapiens)) was “inactive” throughout. For the same compound, the Potency entry in [9] was “inactive”. Moreover, the compound was classed as inactive in assay [2] and in [4].

As for `CCC[Si](OC)(OC)OC`, the Potency result in assay [1], in assay [3], in assay [5], in assay [6], in [7] and in assay [8] was “inactive” in each case. Moreover, the Potency result (with Aromatase (Homo sapiens); in [9]) was “inactive” throughout. Further, the compound was classed as inactive in [2] and in assay [4].

Turning to `CC(CCl)OC(C)CCl` (stereo unspecified), the Potency result in [1], in assay [3], in assay [5], in assay [6], in assay [7] and in assay [8] was “inactive” throughout. Moreover, the Potency result in [9] is “inactive”. Moreover, the call in assay [2] and in assay [4] was inactive.

For `CCCCCO`, the Potency result (in [1]; in [3]; in assay [5]; in assay [6]; in [7]; with Aromatase (Homo sapiens)) was “inactive” throughout. The Potency entry in [9] was “inactive”. The result in assay [2] and in [4] was inactive.

On to `Cc1nc(C)c(C)nc1C`, for which the Potency entry in assay [1], in assay [3], in assay [5], in assay [6], in assay [7] and in assay [8] was “inactive” each time. The Potency entry (with Aromatase (Homo sapiens); in assay [9]) was “inactive” in each case. Further, the result in assay [2] and in assay [4] was inactive.

For the compound `COc1ccc(C(=O)c2ccc(C)cc2)c(O)c1`, the Potency entry (in assay [1]; in assay [3]; in assay [5]; in assay [8]; in the assay with Aromatase (Homo sapiens); in assay [9]) was “inactive” in each case. The result in [2] and in assay [4] was inactive. For the same compound, the Potency in assay [6] was 13.3 µM (active) and 12.3 µM (active).

Take `C1=COCCC1`: the Potency entry in assay [1], in [3], in assay [5], in assay [6], in assay [7] and in [8] was “inactive” in each case. Besides, the Potency entry (with Aromatase (Homo sapiens); in [9]) was “inactive” throughout. Moreover, the outcome in assay [2] and in assay [4] was inactive.

On to `COc1ccc(/C=C/c2cc(OC)cc(=O)o2)cc1`, for which the Potency result (in [1]; in [3]; in assay [5]; in assay [8]; with Aromatase (Homo sapiens); in [9]) was “inactive” throughout. Besides, the compound was called inactive in assay [2] and in [4]. Further, the Potency in assay [6] is 0.884 µM (active).

For `C=CC(=O)NC(C)(C)C`, the Potency result in assay [1], in assay [3], in assay [5], in assay [6], in assay [7] and in assay [8] was “inactive” in each case. Further, the Potency result (in the assay with Aromatase (Homo sapiens); in assay [9]) was “inactive” in each case. For the same compound, the outcome in assay [2] and in [4] was inactive.

`CC(C)CCCCCOC(=O)CS`: the Potency result in [1], in assay [3], in [5], in assay [6], in [7] and in [8] was “inactive” each time. Moreover, the Potency result in [9] was “inactive”. Further, the result in assay [2] and in assay [4] was inactive.

Turning to `CCCC1CCCC(=O)O1` (stereo unspecified), the Potency result in assay [1], in assay [3], in assay [5], in assay [6], in assay [7] and in assay [8] was “inactive” in each case. In addition, the Potency entry (with Aromatase (Homo sapiens); in [9]) was “inactive” in each case. The compound was called inactive in [2] and in [4].

Regarding `O=Cc1ccc([N+](=O)[O-])cc1`, the Potency result (in [1]; in assay [3]; in assay [5]; in [7]; in [8]; with Aromatase (Homo sapiens)) was “inactive” in each case. Further, the Potency result in assay [9] is “inactive”. Further, the compound was called inactive in assay [2] and in assay [4]. For the same compound, the Potency in [6] is 30.8 µM (active).
